{
  "source": "paper PMC6792352",
  "about": "“Limited Chemical Structural Diversity Found to Modulate Thyroid Hormone Receptor in the Tox21 Chemical Library” (Environmental Health Perspectives, 2019)",
  "note": "Counter-ions that a name gives are not always drawn.",
  "data": [
    {"system": "thyroid hormone receptor (endogenous TRα and TRβ)", "parameters": "species or system GH3-TRE-Luc (rat pituitary); GH3-TRE-Luc luciferase reporter, antagonist mode against 1 nM T3, loss of signal, qHTS", "conditions": "read-out: Average AC50 (uM) GH3-TRE-Antag, antagonist mode, 1 nM T3, no GH3 cytotoxicity hit", "units": {"AC50": "µM"}, "values": [
      {"smiles": "O=C(O)c1cc(I)cc(I)c1I", "note": "[2,3,5-Triiodobenzoic acid]", "AC50": "> 100"},
      {"smiles": "Cc1cc(CC(=O)O)c(C)n1-c1ccc(Cl)cc1", "note": "[Clopirac]", "AC50": 38.5},
      {"smiles": "O=C(O)C[C@H](O)C[C@H](O)/C=C/c1c(C2CC2)nc2ccccc2c1-c1ccc(F)cc1", "note": "[Pitavastatin calcium]", "AC50": 46.3},
      {"smiles": "CCCCCCCC/C=C/CCCCCCCC(=O)OCCO", "note": "[Polyoxyethylene monoleate]", "AC50": 81.3},
      {"smiles": "CC[C@H](NC(=O)c1cc(F)ccc1NS(=O)(=O)c1cccc2cccnc12)c1ccccc1", "note": "[AVE3295]", "AC50": 56.9},
      {"smiles": "CCc1ccc(CCOc2ccc(CC3SC(=O)NC3=O)cc2)nc1", "note": "(stereo not shown) [Pioglitazone hydrochloride]", "AC50": "> 50"},
      {"smiles": "CCCC1C(CC)=CC(CC)=CN1c1ccccc1", "note": "(stereo not shown) [3,5-Diethyl-1-phenyl-2-propyl-1,2-dihydropyridine]", "AC50": 53.9},
      {"smiles": "Cc1cccc(C(C)(C)C)c1O", "note": "[2-tert-Butyl-6-methylphenol]", "AC50": 75.7},
      {"smiles": "C#C[C@]1(O)CC[C@H]2[C@@H]3CCC4=C(CCC(=O)C4)[C@H]3CC[C@@]21C", "note": "[Norethynodrel]", "AC50": 16.4},
      {"smiles": "CCCCCCCCCCCC(=O)N(C)CC(=O)O", "note": "[N-Dodecanoyl-N-methylglycine]", "AC50": "> 90"},
      {"smiles": "COc1nc(N)nc2c1ncn2[C@@H]1O[C@H](CO)[C@@H](O)[C@@H]1O", "note": "[Nelarabine]", "AC50": 25.2},
      {"smiles": "CCC(C)(C)c1ccc(O)cc1", "note": "[4-(2-Methylbutan-2-yl)phenol]", "AC50": "> 50"},
      {"smiles": "Cc1cc(C)c(/C=C2\\C(=O)Nc3ccccc32)[nH]1", "note": "[SU-5416]", "AC50": 18.1},
      {"smiles": "CCCCCCCCCCCC(=O)O", "note": "[Dodecanoic acid]", "AC50": 68.4},
      {"smiles": "O=C(Nc1ccc(Cl)c(Cl)c1)C1CC1", "note": "[Cypromid]", "AC50": 45.8},
      {"smiles": "CC(=O)C(Cl)C(=O)N(C)C", "note": "(stereo not shown) [2-Chloro-N,N-dimethyl-3-oxobutanamide]", "AC50": 90.4},
      {"smiles": "O=C(Nc1ccccc1)c1ccccc1O", "note": "[Salicylanilide]", "AC50": 48.9},
      {"smiles": "ClC1C(Cl)C(Cl)C(Cl)C(Cl)C1Cl", "note": "(stereo not drawn) [alpha-1,2,3,4,5,6-Hexachlorocyclohexane]", "AC50": 26.5},
      {"smiles": "CC(O)(CS(=O)(=O)c1ccc(F)cc1)C(=O)Nc1ccc(C#N)c(C(F)(F)F)c1", "note": "(stereo not shown) [Bicalutamide]", "AC50": 35.3},
      {"smiles": "CCOC(=O)C(C)OC(=O)c1cc(Oc2ccc(C(F)(F)F)cc2Cl)ccc1[N+](=O)[O-]", "note": "(stereo not shown) [Lactofen]", "AC50": 81.8},
      {"smiles": "C=CCNC1=C2C[C@@H](C)C[C@H](OC)[C@H](O)[C@@H](C)/C=C(\\C)[C@H](OC(N)=O)[C@@H](OC)/C=C\\C=C(/C)C(=O)NC(=CC1=O)C2=O", "note": "[Tanespimycin]", "AC50": 0.306},
      {"smiles": "C#C[C@]1(O)C=C[C@H]2[C@@H]3CCC4=CC(=O)CC[C@@H]4[C@H]3CC[C@@]21CC", "note": "[Gestodene]", "AC50": 15.5},
      {"smiles": "CC1=CC(C)(C)Nc2ccccc21", "note": "[1,2-Dihydro-2,2,4-trimethylquinoline, polymer]", "AC50": 28},
      {"smiles": "CCCCC(C#N)(Cn1cncn1)c1ccc(Cl)cc1", "note": "(stereo not shown) [Myclobutanil]", "AC50": 79},
      {"smiles": "CCC1(C2=NCCN2)Cc2ccccc2O1", "note": "(stereo not shown) [Efaroxan]", "AC50": 45.2},
      {"smiles": "CC(C)(C)c1ccc(OC(=O)c2ccccc2O)cc1", "note": "[4-tert-Butylphenyl salicylate]", "AC50": "> 90"},
      {"smiles": "CCCCCCCCCCCCCCNCCO", "note": "[Myralact]", "AC50": 22.8},
      {"smiles": "C=C(C#N)C(=O)OCC", "note": "[Ethyl cyanoacrylate]", "AC50": "> 90"},
      {"smiles": "O=C(O)Cc1ccccc1Nc1c(Cl)cccc1Cl", "note": "[Diclofenac sodium]", "AC50": "> 50"},
      {"smiles": "Cc1cc(Nc2ccccc2C(=O)O)ccc1Cl", "note": "[2-[(4-Chloro-3-methylphenyl)amino]benzoic acid]", "AC50": 16.1},
      {"smiles": "CCN(CC)C(=O)C(C)Oc1cccc2ccccc12", "note": "(stereo not shown) [Napropamide]", "AC50": 74.1},
      {"smiles": "CCCCCCC[N+](CC)(CC)CCCCc1ccc(Cl)cc1", "note": "[Clofilium tosylate]", "AC50": 16.3},
      {"smiles": "C#C[C@]1(O)CC[C@H]2[C@@H]3CCc4cc(O)ccc4[C@H]3CC[C@@]21C", "note": "[17alpha-Ethinylestradiol]", "AC50": 16.2},
      {"smiles": "CC(C)(O)C(=O)Nc1ccc([N+](=O)[O-])c(C(F)(F)F)c1", "note": "[Hydroxyflutamide]", "AC50": "> 70"},
      {"smiles": "CCN(CC)CCOCCOC(=O)C1(c2ccccc2)CCCC1", "note": "[Carbetapentane]", "AC50": 11},
      {"smiles": "COc1ccc(-c2coc3cc(O)cc(O)c3c2=O)cc1", "note": "[Biochanin A]", "AC50": 67},
      {"smiles": "Cc1nc(-c2ccc(OCC(C)C)c(C#N)c2)sc1C(=O)O", "note": "[Febuxostat]", "AC50": 17.9},
      {"smiles": "CCCN1C[C@H](CSC)C[C@@H]2c3cccc4[nH]cc(c34)C[C@H]21", "note": "[Pergolide methanesulfonate]", "AC50": 10.1},
      {"smiles": "CC(C)C[C@H](NC(=O)OCC1c2ccccc2-c2ccccc21)C(=O)O", "note": "[N-(9-Fluorenylmethoxycarbonyl)-L-leucine]", "AC50": "> 90"},
      {"smiles": "C#C[C@]1(O)CC[C@H]2[C@@H]3CCC4=CC(=O)CC[C@]4(C)[C@H]3CC[C@@]21C", "note": "[Ethisterone]", "AC50": 7.79}
    ]}
  ]
}
